Source: PubChem (National Center for Advancing Translational Sciences (NCATS))
GALK inhibitor – blocks human galactokinase activity; P51570; Purified GALK, Kinase-Glo residual ATP luminescence; Potency, µM (series often up to 57.5 µM), for inactives: at the top dose activity change, negative = inhibition, actives largely listed as inhibitors; 270,000 compounds, 0.007% hits; AID 1868
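5 nM enzyme, 35 uM ATP, 100 uM galactose, 20 mM HEPES pH8.0, 5 mM MgCl2; 1 h RT; residual ATP by Kinase-Glo Plus luminescence, qHTS format.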
RGS4 inhibitor – inhibitors of human regulator of G protein signaling 4. P49798. 390,000 compounds, 0.039% hits. Transcreener GDP fluorescence polarization, RGS4-accelerated GTP hydrolysis. Potency, µM (titrated, usually from 114 µM), without a hit: top-dose activity change, negative = inhibition, usual class: inhibitors. AID 504845; also: nearly all actives have a fitted effect of over 75% in size
Target sequence (P49798 whole entry, looked up): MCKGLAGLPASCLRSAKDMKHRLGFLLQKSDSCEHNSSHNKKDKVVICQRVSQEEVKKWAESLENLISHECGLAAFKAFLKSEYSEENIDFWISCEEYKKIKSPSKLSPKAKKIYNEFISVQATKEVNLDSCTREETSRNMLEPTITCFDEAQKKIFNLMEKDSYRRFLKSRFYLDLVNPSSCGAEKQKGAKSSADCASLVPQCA
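MLSMR compounds (23 nl, pin-transferred) preincubated 10 min at room temperature with a 500nM (2x) first reagent, then RGS4 at 900nM (2x) plus Transcreener GDP mix added; fluorescence polarization (620/688 nm) read before and after 90 min at 30 °C.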
USP2a block – blocks human ubiquitin-specific protease USP2a; 330,000 compounds, 0.01% hits; USP2 core, Ub-CHOP2 coupled fluorogenic reporter, 485/531; O75604; AID 463254; Potency, µM (series often up to 38.3 µM), for inactives: at the top dose activity change, negative = inhibition, hits mostly inhibitors;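 also: plate controls were DMSO wells for no effect and full inhibition by NEM control for full effect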
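Deubiquitinase activity read as fluorescence (485/531 nm) after Ub-CHOP2 cleavage activates the enterokinase reporter on its substrate; USP2 core 10nM, Ub-CHOP2 and substrate 25nM each, 30min compound preincubation then 60min RT; data normalized to NEM, curves fitted.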
TrxR1 substrate – is turned over as a substrate by rat TrxR1 | O89049 | purified TrxR1 substrate turnover, NADPH consumption readout | Potency, µM (doses to about 114 µM), for the others: at the highest dose activity change, negative = substrate turnover | 390,000 compounds, 0.01% hits; also: nearly all actives have a fitted effect of over 50% in size
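Rat TrxR1, dispensed at 90 nM, was prereduced with 400 uM NADPH (final) for 5 min at ~22 deg C, then incubated with compound 15 min before 400 uM selenite. A first-read NADPH fluorescence drop versus no-compound background flagged substrates.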
Eya2 phos inh – inhibitors of human Eya2 phosphatase activity. O00167. recombinant Eya2, OMFP fluorescence dephosphorylation (OMFP is methylfluorescein phosphate). Potency, µM (highest dose often 76.9 µM), for inactives: at the highest dose activity, negative = inhibition, usual class: inhibitors. 330,000 compounds, 0.006% hits
Target sequence (O00167 whole entry, looked up): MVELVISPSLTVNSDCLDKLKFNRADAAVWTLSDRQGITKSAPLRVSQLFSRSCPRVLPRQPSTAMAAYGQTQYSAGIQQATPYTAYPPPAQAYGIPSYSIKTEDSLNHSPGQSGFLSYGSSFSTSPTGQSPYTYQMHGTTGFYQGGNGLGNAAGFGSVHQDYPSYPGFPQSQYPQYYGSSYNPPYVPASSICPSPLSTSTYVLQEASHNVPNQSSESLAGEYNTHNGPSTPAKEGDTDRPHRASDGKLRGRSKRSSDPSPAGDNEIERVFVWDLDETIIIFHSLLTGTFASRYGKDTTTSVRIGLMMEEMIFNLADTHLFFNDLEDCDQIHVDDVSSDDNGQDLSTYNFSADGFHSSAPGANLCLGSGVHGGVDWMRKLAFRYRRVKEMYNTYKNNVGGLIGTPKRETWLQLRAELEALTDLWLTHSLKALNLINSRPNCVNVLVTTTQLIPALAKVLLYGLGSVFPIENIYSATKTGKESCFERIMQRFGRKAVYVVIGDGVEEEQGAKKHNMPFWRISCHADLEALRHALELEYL
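Eya2 protein (added as 0.2 uM solution) was preincubated with compound for 10 min at ambient temperature in 50 mM HEPES pH 7.5, 50 mM NaCl, 5 uM MgCl2, 0.05% BSA, 1 mM DTT. OMFP (added at 50 uM) then reacted 10 min; fluorescence read at 485/525 nm.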
rTrxR1 inhibitor – inhibitors of rat thioredoxin reductase 1 | O89049 | Potency, µM (titrated, usually from 114 µM), for inactives: at the highest dose activity change, negative = inhibition, actives largely listed as inhibitors | 390,000 compounds, 1% hits | AID 588453 | recombinant rTrxR1, NADPH fluorescence consumption, selenite substrate; also: nearly all actives have a fitted effect of over 65% in size
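Rat TrxR1 (90 nM in the dispensed reagent) was pre-reduced with 400 uM NADPH for 5 min at room temperature, then incubated with compound for 15 min. After 400 uM selenite was added, NADPH fluorescence (Ex 340/Em 450 nm) was followed for 8 min.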
The depositor's hits bear a star; ! = not active in a repeat; [ ] = dose if it differs, or a comment. The list is not random: actives were taken first. Their share in the collection is about 1%. Calls follow the shape of the dose curve; as a rule, active = well fitted curve in the direction sought with a large enough effect; inconclusive = small, poorly fitted or top-dose-only effect, or another doubt; inactive = no such curve, though single readings can be large; an effect the other way counts as inactive or inconclusive. Unless noted, % is scaled to controls: 0 for no effect and ±100 for the full control effect; potency is read from the fitted curve at half-maximal effect.

Screening CCOC(=O)CNC(=O)CN1CCCN(S(=O)(=O)c2ccc(Br)s2)CC1 returned GALK inhibitor -0.9%, RGS4 inhibitor -8.6%, USP2a block -0.4%, TrxR1 substrate 0.4%, Eya2 phos inh 5.3% and rTrxR1 inhibitor 15.8µM*.
CC(C)(C)c1ccc(C(=O)C[n+]2ccc(Cl)c3ccc(Cl)cc32)cc1 was read as TrxR1 substrate 7.7% and rTrxR1 inhibitor 6.0%.
COc1ccc(NC(=O)c2c(NCc3ccc(C)o3)sc3c2CCCCC3)c(OC)c1 was read as RGS4 inhibitor inconclusive, TrxR1 substrate -8.8%[57.1 µM] and rTrxR1 inhibitor 20µM*.
O=[N+]([O-])c1ccc(/C=N/NC(=S)Nc2ccccc2F)o1 was read as GALK inhibitor -2.9%, RGS4 inhibitor -6.4%, USP2a block 5.1%, TrxR1 substrate -10.5%, Eya2 phos inh 1.4% and rTrxR1 inhibitor -55.3%.
COc1cc(-c2nn3c(-c4cc(-c5ccccc5)n[nH]4)nnc3s2)cc(OC)c1OC was read as RGS4 inhibitor -6.6%, TrxR1 substrate 18.6%[0.0914 µM] and rTrxR1 inhibitor 21.9%.
For Cc1ccc(CS(=O)(=O)c2ncc(Cl)c(C(=O)Nc3nc4ccc(F)cc4s3)n2)cc1 the results were RGS4 inhibitor -4.4%, TrxR1 substrate -3.4% and rTrxR1 inhibitor inconclusive.
For Oc1ccc(NCc2ccc(OCc3ccccc3)cc2)cc1 the results were GALK inhibitor 1.5%, RGS4 inhibitor inconclusive, USP2a block -1.1%, TrxR1 substrate -10.5%, Eya2 phos inh 9.3% and rTrxR1 inhibitor 28.2µM*!.
Clc1ccc(C(c2nnnn2C2CCCC2)N2CCN(Cc3ccncc3)CC2)cc1 (stereo not drawn) was read as GALK inhibitor 0.3%, RGS4 inhibitor 10.8%[11.4 µM], USP2a block -1.9%, TrxR1 substrate 7.2%[57.1 µM], Eya2 phos inh 1.4% and rTrxR1 inhibitor 6.0%[57.1 µM].
COc1ccccc1N1CCN(C(=O)c2cc(-c3ccccc3)on2)CC1 was read as GALK inhibitor -0.2%, RGS4 inhibitor 9.6%, USP2a block -0.8%, TrxR1 substrate -2.4%, Eya2 phos inh -1.2% and rTrxR1 inhibitor 13.3%.
Screening CC(C)N(c1ccc(C=O)cc1)C(C)C returned TrxR1 substrate -10.6% and rTrxR1 inhibitor -10.9%.
For CCCn1c(SCC#N)nc2c(c1=O)C1(CCCC1)Cc1ccccc1-2 the results were GALK inhibitor 0.2%, RGS4 inhibitor -8.6%, USP2a block 4.2%, TrxR1 substrate -7.5%, Eya2 phos inh -11.3% and rTrxR1 inhibitor 14.8%[57.1 µM].
Screening Cc1ccc(Sc2c(O)c3ccccc3n(C)c2=O)cc1 returned RGS4 inhibitor -7.0%[11.4 µM], USP2a block 2.7%, TrxR1 substrate 0.2%, Eya2 phos inh 7.9% and rTrxR1 inhibitor -5.7%.
For CC(=O)c1ccc(-n2c(CCC(=O)O)ccc2-c2cccs2)cc1 the results were GALK inhibitor -0.8%, RGS4 inhibitor inconclusive, USP2a block 2.1%, TrxR1 substrate 2.9%, Eya2 phos inh 21.3% and rTrxR1 inhibitor 31.6µM*.
`COc1ccccc1-c1nn2c(-c3cc(C)[nH]n3)nnc2s1` gave RGS4 inhibitor -19.9%, TrxR1 substrate -9.7%[0.0914 µM] and rTrxR1 inhibitor -14.2%.
`O=[N+]([O-])c1ccc(Cl)c(S(=O)(=O)/N=C(/Sc2ccc(Br)cc2)c2ccccc2)c1` gave RGS4 inhibitor inconclusive, TrxR1 substrate -2.0% and rTrxR1 inhibitor -9.0%.
`COc1ccc(CN(Cc2ccccc2)C(=O)c2ccno2)cc1COc1ccc(NC(C)=O)cc1` gave RGS4 inhibitor -32.7%, TrxR1 substrate -8.7% and rTrxR1 inhibitor -32.1%.
`Cc1oc(=O)c(NC(=O)c2ccccc2)cc1C(=O)c1ccccc1` gave GALK inhibitor 4.0%, RGS4 inhibitor inconclusive, USP2a block 0.1%, TrxR1 substrate -7.5%, Eya2 phos inh -2.4% and rTrxR1 inhibitor 39.8µM*.
Screening O=C(O)c1cc(-c2ccco2)nc2ccc(Br)cc12 returned GALK inhibitor -7.6%, RGS4 inhibitor inconclusive, USP2a block 0.8%, TrxR1 substrate 0.4%, Eya2 phos inh 15.3% and rTrxR1 inhibitor 1.26µM*!.
`O=C(/C=C/c1ccccc1)NCc1ccc2c(c1)OCO2` gave GALK inhibitor 0.7%, RGS4 inhibitor -8.4%, USP2a block 2.7%, TrxR1 substrate 3.2%, Eya2 phos inh 0.7% and rTrxR1 inhibitor 19.7%.
`CN1CCN(C2=C(Cl)C(=O)N(c3ccc(Cl)c(Cl)c3)C2=O)CC1` gave GALK inhibitor -3.5%, RGS4 inhibitor -28.8%, USP2a block 3.4%, TrxR1 substrate 4.2%[57.1 µM], Eya2 phos inh 10.6% and rTrxR1 inhibitor 15.8µM*.
`Cc1ccc(NC(=O)c2nc(S(=O)(=O)Cc3ccc(F)cc3)ncc2Cl)cc1C` gave RGS4 inhibitor -29.4%, TrxR1 substrate 7.7% and rTrxR1 inhibitor 2.82µM*.
Oc1ccc(NCc2ccccc2OCc2ccccc2Cl)cc1 was read as RGS4 inhibitor -39.5%, TrxR1 substrate -8.8% and rTrxR1 inhibitor 31.6µM*.
For COC(=O)c1ccc(-n2c(CCC(=O)O)ccc2-c2ccc(C)cc2)cc1 the results were GALK inhibitor 3.7%, RGS4 inhibitor -0.6%, USP2a block 2.1%, TrxR1 substrate 4.8%, Eya2 phos inh -12.1% and rTrxR1 inhibitor 44.7µM*.
COc1cc(C(Nc2ccccn2)c2ccc3ccc(C)nc3c2O)cc(OC)c1O (stereo not drawn) was read as GALK inhibitor -2.0%, RGS4 inhibitor inconclusive, USP2a block 0.6%, TrxR1 substrate -6.0%, Eya2 phos inh 9.5% and rTrxR1 inhibitor 1.26µM*.
Cc1ccnc2c(N)cccc12 was read as TrxR1 substrate 3.0% and rTrxR1 inhibitor 7.2%.
Screening Cc1ccnc(NC(c2ccsc2)c2ccc3ccc(C)nc3c2O)c1 (stereo not drawn) returned GALK inhibitor 0.5%, RGS4 inhibitor inconclusive, USP2a block -9.5%, TrxR1 substrate 6.3%, Eya2 phos inh 1.5% and rTrxR1 inhibitor 3.55µM*.
`CC(C)(C)n1ncc2c(=O)n(Cc3ccc(Cl)c(SC(F)(F)F)c3)cnc21` gave TrxR1 substrate -6.8% and rTrxR1 inhibitor 2.2%.
For Cc1cc[n+](CCC2CCCCC2)c2ccccc12 the results were TrxR1 substrate 15.9% and rTrxR1 inhibitor 22.2%.
